Bioassay records from PubChem.
Pf growth 96h – Primary qHTS for delayed death inhibitors of the malarial parasite plastid, 96 hour incubation; P. falciparum luciferase reporter growth, 96 h; Potency, µM (titrated, usually from 28.7 µM), inactives show top-dose activity change, negative = inhibition, most hits filed as inhibitors; 320,000 compounds, 6.9% hits; AID 504834, 2011; also: potency is read from the fitted curve at half-maximal effect; % is scaled to controls: 0 for no effect and ±100 for the full control effect
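Plates of compound plus infected erythrocytes (2% hematocrit, 0.05% parasitemia final) incubate 96 hours, 37 C, 5% CO2. Detection reagent added; reduced luminescence from the parasites' luciferase reporter flags inhibition.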
CHX counter – Cycloheximide Counterscreen for Small Molecule Inhibitors of Shiga Toxin; cell reporter, cycloheximide protein synthesis inhibition counterscreen; AID 2314, 2010; 300,000 compounds, 12% hits; max response, %; in the data active = max response mostly above about 13%, no sharp cut-off; inactive = mostly below about 14%; also: read at 38.3 µM for the half of the compounds with a filed dose; 0% is about no effect
Shiga toxin inh – A qHTS for Small Molecule Inhibitors of Shiga Toxin; Vero cells, Shiga toxin protein synthesis inhibition reporter; inhibition, % at 38.7 µM; 290,000 compounds, 9.2% hits; AID 2315, 2010; in the data active = inhibition mostly above about 28%, no sharp cut-off; inactive = mostly below about 43%; also: 0% is about no effect
Pf growth 48h – Primary qHTS for delayed death inhibitors of the malarial parasite plastid, 48 hour incubation | 310,000 compounds, 5.9% hits | Potency, µM (doses to about 28.7 µM), without a hit: at the highest dose activity change, negative = inhibition, usual class: inhibitors | P. falciparum luciferase growth in erythrocytes, 48 h; also: potency is read from the fitted curve at half-maximal effect; % is scaled to controls: 0 for no effect and ±100 for the full control effect
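Firefly luciferase activity from engineered P. falciparum reports growth; inhibitors lower the luminescent signal. Cultures contained 2% hematocrit erythrocytes at 0.1% final parasitemia.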
HCMV inh – qHTS Assay for inhibitors of the human cytomegalovirus (HCMV); AID 1259415, 2018; activity change, negative = inhibition, % at 57.5 µM; 410,000 compounds, 4.5% hits; HFF cells, HCMV-luciferase reporter, 72 h; stronger effect = lower value; in the data active = activity change below about -60%; inconclusive = no clear call, values can overlap the other calls; inactive = above about -39%; also: % is scaled to controls: 0 for no effect and ±100 for the full control effect
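Cell-based, HFFs, 1000 cells/well, 16 h 37C; cpds in DMSO + HCMV-luc, MOI 1 PFU/cell; 72 h 37C; OneGlo luminescence after 5 min RT; norm. to buffer vs Salinomycin 10uM.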
Starred values were filed as active, the others as inactive; u = inconclusive; x = no result given; [ ] = remark or other dose. This is a sample that favours compounds with a hit; in the whole collection about 20% have one here. Unless noted, calls follow the shape of the dose curve; as a rule, active = well fitted inhibition curve with a large enough effect; inconclusive = small, poorly fitted or top-dose-only effect, or another doubt; inactive = no such curve, though single readings can be large or run the other way.

SMILES | Pf growth 96h | CHX counter | Shiga toxin inh | Pf growth 48h | HCMV inh
CCOC(=O)N1CCC(NC(=O)C2CCCN(Cc3nc(-c4cccc(C)c4)oc3C)C2)CC1 (stereo unspecified) | -2% | -5 | -10 | -17% | -73*
O=C(NCC1CC1)Nc1cccs1 | 34% | 6 | 1 | 9% | 6
CC(C)C[C@H]1CNC(=S)N1CC1CCCN1C[C@H](Cc1ccc(O)cc1)N1C[C@H](Cc2ccccc2)N(CC2CCCCCC2)C1=S (stereo partly specified) | x | x | x | x | -20
O=C(N/N=C/c1ccc(Sc2nc3ccccc3[nH]2)o1)c1ccncc1 | -20% | -3 | 10 | 1% | u
CC(C)(C)C(=O)/C(=C/c1ccc(Cl)cc1)n1cncn1 | 136% | 3 | -12 | 15µM* | -102*
CC(=NCCCn1ccnc1)c1c(O)n(C)c(=O)n(C)c1=O | 10µM* | 1 | 1 | 27% | -3
O=C(N/C(=C/c1ccccc1)C(=O)N1CCCCC1)c1ccccc1 | 0% | 96* | 51* | 186% | 42
Cc1ccc(OCC(=O)NC(=S)Nc2cccc(C)n2)cc1 | 351% | 3 | 15 | -18% | -1
C=CCn1c(C)cc(C(=O)COC(=O)c2ccc(N)c([N+](=O)[O-])c2)c1C | 155% | 55* | 58* | 237% | 22
CC1=NOC(=O)/C1=C\c1ccc(-c2cc(Cl)ccc2Cl)o1 | 44% | 3 | -1 | x | -104*
CN(CC(=O)NCc1ccccc1Cl)CC(=O)Nc1cccc(F)c1 | u | -2 | -10 | 4% | -35
Oc1ccc(C2Nc3cccc4cccc(c34)N2)c(O)c1 | 1.5µM* | -1 | 21 | 6.6µM* | -12
CC(=O)NC(c1cccs1)c1cc([N+](=O)[O-])c2cccnc2c1O (stereo unspecified) | u | -2 | -7 | u | u
CC(=O)c1cc(-c2ccccc2)n(CC(=O)Nc2ccc(C)c(C)c2)c1C | u | -3 | 4 | 9% | 0
COc1ccc(-c2nc(CN3CCC(C(=O)NCCCN4CCN(c5ccccc5F)CC4)CC3)c(C)o2)cc1OC | x | x | x | x | -104*
CCCC(=O)Nc1c2c(nn1-c1ccc([N+](=O)[O-])cc1)CS(=O)(=O)C2 | 11% | -1 | 3 | 21% | -24
Cc1cc(C)c(S(=O)(=O)NC(CC(=O)O)c2cccc([N+](=O)[O-])c2)c(C)c1 (stereo unspecified) | -2% | -3 | -9 | -6% | -24
CCOC(=O)Cn1c(=O)c(F)cn(Cc2ccc(OC)c([N+](=O)[O-])c2)c1=O | 10µM* | -3 | -8 | 6% | 17
CCOc1ccccc1NC(=O)c1c(NC(=O)Cc2ccccc2)sc2c1CCCC2 | x | x | x | x | 19
CCOc1ccc(N(C(=O)c2snc(C(N)=O)c2N)C(CC)C(=O)NC2CCCC2)cc1 (stereo unspecified) | u | -1 | 4 | u | 6
C/C(=N\NC(=O)C1CCCC1)c1ccc(C(C)C)cc1 | 8% | 24* | 52* | 0% | 43
NC(=O)[C@@H]1CC2(CC(c3cccc(NC(=O)CC(c4ccccc4)c4ccccc4)c3)=NO2)CN1C(=O)c1ccc(Cl)cc1 (stereo partly specified) | u | -3 | -5 | u | -72*
COc1cc(OC)cc(-c2c(-c3cccs3)c3cc(-c4ccc5c(c4)OCCO5)ccc3n2C)c1 | u | x | x | 6.6µM* | 1
CCn1nnnc1SCC(=O)Nc1nc(C)c(C)s1 | u | 29* | 44* | 85% | 110
COc1ccc(Nc2nc(Nc3ccc(OC)cc3OC)nc(N3CCOCC3)n2)c(OC)c1 | x | x | x | x | -24
SMILES | Pf growth 96h | CHX counter | Shiga toxin inh | Pf growth 48h | HCMV inh
O=C(Nc1nc(-c2ccccn2)cs1)c1ccc(F)c(S(=O)(=O)N2CCOCC2)c1 | 0.83µM* | x | x | 1.5µM* | -97*
CCOc1cc(C(=O)N(Cc2nc(-c3ccc(C)cc3)no2)C(C)C)cc(OCC)c1OCC | x | x | x | x | -83*
Cc1ccccc1N1CCN(C2=NC(=O)/C(=C\c3cccs3)S2)CC1 | 10µM* | 78* | 104* | u | 54
CCOC(=O)c1c(NC(=O)CN2CCN(C)CC2)sc(C(=O)Nc2ccccc2)c1C | 0% | 28* | 18 | 13µM* | -8
O=C(NCC(O)c1ccccc1)c1ccc(Cl)c(S(=O)(=O)N2CCCCC2)c1 (stereo unspecified) | 7% | 20 | 13 | u | u
COCCn1c(SCCOc2ccccc2)nc2ccccc2c1=O | 15% | 11 | 3 | u | -18
CCOC(=O)C1=C(O)/C(=C\c2cccs2)N=C1C | u | -1 | -13 | -24% | 13
Cc1ccc(-c2nc(N3CCN(C)CC3)c3ccccc3n2)cc1 | 31% | 12* | 11 | u | 15
COc1ccc(Cl)cc1Cn1c(C)c(C(=O)NCc2ccc3c(c2)OCCO3)sc1=O | x | x | x | x | -72*
CC(C)c1ccc(NC(=S)NC2CCN(Cc3ccccc3)CC2)cc1 | u | 0 | -6 | 10µM* | -27
O=C(Nc1sc2c(c1C(=O)O)CCC2)c1ccccc1 | x | 41* | 143* | 44% | 84
O=S(=O)(NC1CCCCC1N1CCCCC1)c1ccccc1 (stereo unspecified) | u | -1 | -7 | 24% | -33
CCCCOCCCNS(=O)(=O)c1ccccc1 | 24% | 9 | 31 | -15% | 27
Cc1ccc(Nc2ccc(-n3ccnc3)nn2)cc1C | 10µM* | 22* | 2 | u | -26
CC(C)(C)c1cc(C(=O)NNc2cc(C(F)(F)F)ccc2Cl)n(Cc2ccccc2)n1 | 12µM* | 28* | 43* | 13µM* | -90*
Cc1cc(N2CCN(c3cccc(C(F)(F)F)c3)CC2)n2ncnc2n1 | x | -1 | -15 | u | -17
O=C(NNC1=C(C(=O)C(F)(F)F)CCC1)c1ccccc1O | -6% | 32 | 37* | x | 55
O=C(c1cc([N+](=O)[O-])ccc1N1CCCC1)N1CCCC1 | u | 9 | -5 | 0% | 4
CCN(CCO)c1ccc(N=Nc2cc(C)[nH]n2)cc1 | 179% | 13 | -5 | -2% | -80*
CC(=O)Nc1ccc(C2Nc3cc(C)c(C)cc3NC3=C2C(=O)CC(C)(C)C3)cc1 (stereo unspecified) | 8.3µM* | 36* | 40* | 6% | 46
Cc1c(C)n(CCO)c2ncnc(Nc3ccc(F)cc3)c12 | 35% | 18 | 69* | -15%[0.00184 µM] | 33
CC(C)N(Cc1nc(-c2ccccc2)no1)C(=O)c1ccc([N+](=O)[O-])cc1 | 13% | 1 | 1 | 5% | 10
CCCCC[C@@H](C)N1C[C@H](COCc2ccccc2)Oc2cc(N3CC[C@H](N(C)C)C3)ccc2S1(=O)=O | x | x | x | x | -101*
CC1(C)CC(=O)C(N=Nc2c(Cl)cc(Cl)cc2Cl)=C(O)C1 | -13% | -5 | -9 | 13% | -8
